Test results reported in PubChem BioAssay (EPA / NIEHS).
Inconclusive results are not listed. The source made the active and inactive calls. How the source made its calls, unless noted: active means hit-call score of the fitted dose curve at least 0.9, where 1 is the maximum; inactive means score below 0.9.

Tests used:
[1] = read-out: Transforming Growth Factor (TGFB1), TGFB1 (gene 7040); assay: LTEA_HepaRG_TGFB1: Life Technologies and Expression Analysis (LTEA) Assay for Transforming Growth Factor (TGFB1) Transporter using HepaRG (AID 2283533); settings: mRNA level, 48 h; actives raise or lower the signal
Procedure, shortened: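 TGFB1 transcript measured by qRT-PCR with normalisation to three housekeeping genes (ACTB, GAPDH, POLR2A); human HepaRG line treated in duplicate for 48 hr with an 8-point series topping at 100 uM, 0.5% DMSO vehicle, bidirectionally fitted.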

TIMP1, TIMP1 (gene 7076) = assay: LTEA_HepaRG_TIMP1: Life Technologies and Expression Analysis (LTEA) Assay for TIMP1 using HepaRG (AID 2283534); settings: mRNA level, 48 h; actives raise or lower the signal
Procedure, shortened: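 Bidirectional change in TIMP1 transcript versus 0.5% DMSO, measured by TaqMan qRT-PCR with three housekeeping genes for normalization. HepaRG human liver cells dosed 48 h in duplicate, top concentration 100 uM with half-log dilutions.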

[2] = read-out: Tumor necrosis factor receptor 1 (TNFRSF1A), TNFRSF1A (gene 7132); assay: LTEA_HepaRG_TNFRSF1A: Life Technologies and Expression Analysis (LTEA) Assay for Tumor necrosis factor receptor 1 (TNFRSF1A) using HepaRG (AID 2283535); settings: mRNA level, 48 h; actives raise or lower the signal
Procedure, shortened: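 mRNA measured by qRT-PCR (TaqMan, Fluidigm arrays) against ACTB/GAPDH/POLR2A housekeepers after 48 h chemical exposure of HepaRG cells. Top concentration 100 uM, half-log 8-point series, duplicates; vehicle 0.5% DMSO, both fit directions.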

[3] = read-out: Thyroid Hormone Responsive (THRSP), THRSP (gene 7069); assay: LTEA_HepaRG_THRSP: Life Technologies and Expression Analysis (LTEA) Assay for Thyroid Hormone Responsive (THRSP) using HepaRG (AID 2283536); settings: mRNA level, 48 h; actives raise or lower the signal
Procedure, shortened: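 Differentiated HepaRG cells treated 48 h in serum-free induction medium with 8 half-log concentrations up to 100 uM (0.5% DMSO), duplicates. THRSP mRNA by TaqMan qRT-PCR normalised to ACTB, GAPDH, POLR2A; bidirectional fit versus DMSO.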

[4] = read-out: UDP glucuronosyltransferase (UGT1A1), UGT1A1 (gene 54658); assay: LTEA_HepaRG_UGT1A1: Life Technologies and Expression Analysis (LTEA) Assay for UDP glucuronosyltransferase (UGT1A1) using HepaRG (AID 2283538); settings: mRNA level, 48 h; actives raise or lower the signal
Procedure, shortened: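 HepaRG cells, 0.5% DMSO vehicle, 48 h exposure in serum-free induction medium to 8-point half-log series topping at 100 uM, in duplicate. UGT1A1 mRNA by Fluidigm qRT-PCR, normalized to ACTB/GAPDH/POLR2A; bidirectional fit versus DMSO.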

[5] = read-out: UDP glucuronosyltransferase (UGT1A6), UGT1A6 (gene 54578); assay: LTEA_HepaRG_UGT1A6: Life Technologies and Expression Analysis (LTEA) Assay for UDP glucuronosyltransferase (UGT1A6) using HepaRG (AID 2283539); settings: mRNA level, 48 h; actives raise or lower the signal
Procedure, shortened: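 Expression was quantified by TaqMan qRT-PCR on Fluidigm arrays with ACTB/GAPDH/POLR2A normalization and bidirectional fitting against 0.5% DMSO. HepaRG cells (~100,000/well) were treated in duplicate for 48 h at eight half-log concentrations up to 100 uM in serum-free induction medium.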

[6] = read-out: X-box binding protein 1 (XBP1), XBP1 (gene 7494); assay: LTEA_HepaRG_XBP1: Life Technologies and Expression Analysis (LTEA) Assay for X-box binding protein 1 (XBP1) using HepaRG (AID 2283540); settings: mRNA level, 48 h; actives raise or lower the signal
Procedure, shortened: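 XBP1 transcript by qRT-PCR (housekeeping-normalized: ACTB, GAPDH, POLR2A) after 48 h chemical treatment of HepaRG cells, 8-point half-log series topping at 100 uM, vehicle 0.5% DMSO. Gain and loss of signal fitted relative to DMSO.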

[7] = LTEA_HepaRG_LDH_cytotoxicity: Cytotoxicity Assessment in the Life Technologies and Expression Analysis (LTEA) Assay (AID 2283563; active means hit-call score of the fitted dose curve at least 0.9, where 1 is the maximum)
Procedure, shortened: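 LDH release into culture medium read after 48 h chemical treatment of HepaRG cells. Duplicate wells, eight-point half-log series topping at 100 uM, 0.5% DMSO vehicle and baseline.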

[8] = Tanguay_ZF_120hpf_MORT_legacy: (Legacy) Oregon State University Tanguay Lab 120 Hour Post-fertilization zebrafish Assay for Mortality (AID 2283633; active means hit-call score of the fitted dose curve at least 0.9, where 1 is the maximum)
Procedure, shortened: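 Static waterborne exposure from 6 to 120 hpf at 28C of single dechorionated wild-type (5D) embryos per well, 0.64% DMSO final. Death recorded present/absent by brightfield at 24 and 120 hpf.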

[9] = Tanguay_ZF_120hpf_YSE_legacy: (Legacy) Oregon State University Tanguay Lab 120 Hour Post-fertilization zebrafish Assay for Yolk Sac Edema (AID 2283634; active means hit-call score of the fitted dose curve at least 0.9, where 1 is the maximum)
Procedure, shortened: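 Presence or absence of yolk sac edema was recorded at 120 hpf in surviving larvae. These were wild-type Tropical 5D embryos, chorion removed at 4 hpf, held in static exposure at 28C from 6 hpf with 0.64% DMSO vehicle.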

[10] = read-out: Cellular tumor antigen p53 (Homo sapiens) (UniProt P04637); assay: LTEA_HepaRG_TP53: Life Technologies and Expression Analysis (LTEA) Assay for Tumor Protein P53 (TP53) using HepaRG (AID 2283537); settings: mRNA level, 48 h; actives raise or lower the signal
Procedure, shortened: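 Differentiated HepaRG cells in serum-free induction medium exposed 48 h in duplicate to 8 half-log concentrations, top 100 uM, 0.5% DMSO. TP53 mRNA by TaqMan qRT-PCR (Fluidigm), normalized to ACTB, GAPDH, POLR2A; fitted bidirectionally versus DMSO.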

[11] = target: Cellular tumor antigen p53 (Homo sapiens) (UniProt P04637); assay: TOX21_p53_BLA_p3_ratio: Tox21 HCT-116 p53 Agonism Beta-lactamase Assay, Ratio, Phase 3 (AID 2283596; active means hit-call score of the fitted dose curve at least 0.9, where 1 is the maximum)
Cellular tumor antigen p53 (Homo sapiens), sequence (P04637 whole entry, looked up): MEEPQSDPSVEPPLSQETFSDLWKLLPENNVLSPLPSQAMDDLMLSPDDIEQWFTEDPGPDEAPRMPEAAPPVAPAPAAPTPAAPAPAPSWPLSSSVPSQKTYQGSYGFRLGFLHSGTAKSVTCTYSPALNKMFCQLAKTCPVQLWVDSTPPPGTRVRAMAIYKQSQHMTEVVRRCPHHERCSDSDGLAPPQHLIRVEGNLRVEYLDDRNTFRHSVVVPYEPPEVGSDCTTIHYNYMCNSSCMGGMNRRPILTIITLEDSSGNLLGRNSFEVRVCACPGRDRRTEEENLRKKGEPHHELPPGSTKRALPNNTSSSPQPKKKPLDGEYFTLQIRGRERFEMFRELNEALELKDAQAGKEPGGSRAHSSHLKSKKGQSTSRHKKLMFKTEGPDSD
Procedure, shortened: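 HCT116 p53-bla cells (4000/well) given compound in DMSO (217-fold dilution) after 5 h, incubated 16 h at 37C. CCF4-AM substrate 2 h at room temperature; 460/530 nm emission ratio, gain fitted against DMSO.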

[12] = TOX21_p53_BLA_p4_viability: Viability Assessment in the Tox21 HCT-116 p53 Agonism Beta-lactamase Assay, Phase 4 (AID 2283597; active means hit-call score of the fitted dose curve at least 0.9, where 1 is the maximum;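 further: hits lower the luminescence signal meaning cytotoxicity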)
Procedure, shortened: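 Following a 16 h exposure at 37C, the treated HCT116 wells were first read for the FRET ratio. They were then lysed with CellTiter-Glo, and ATP luminescence was recorded after 30 min at room temperature.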

[13] = target: Cellular tumor antigen p53 (Homo sapiens) (UniProt P04637); assay: TOX21_p53_BLA_p5_ratio: Tox21 HCT-116 p53 Agonism Beta-lactamase Assay, Ratio, Phase 5 (AID 2283599; active means hit-call score of the fitted dose curve at least 0.9, where 1 is the maximum)
Procedure, shortened: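 HCT-116 p53-bla cells (4000/well) plated 5 h, dosed with compound (217-fold DMSO dilution) for 16 h at 37 C; CCF4-AM substrate 2 h at room temperature. Activity is the 460/530 nm emission ratio (405 nm excitation), fitted in gain-of-signal direction versus DMSO.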

[14] = TOX21_p53_BLA_p5_viability: Viability Assessment in the Tox21 HCT-116 p53 Agonism Beta-lactamase Assay, Phase 5 (AID 2283600; active means hit-call score of the fitted dose curve at least 0.9, where 1 is the maximum)
Procedure, shortened: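 After the 460/530 nm beta-lactamase measurement, the wells received an ATP-detection luciferase reagent; signal was read 30 min later at RT. Compound treatment lasted 16 h on cells pre-incubated 5 h post-seeding.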

[15] = target: Cellular tumor antigen p53 (Homo sapiens) (UniProt P04637); assay: TOX21_p53_BLA_p4_ratio: Tox21 HCT-116 p53 Agonism Beta-lactamase Assay, Ratio, Phase 4 (AID 2283601; active means hit-call score of the fitted dose curve at least 0.9, where 1 is the maximum)
Procedure, shortened: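 HCT-116 p53 beta-lactamase reporter cells (4000/well) preincubated 5 h, then compound (217-fold dilution of DMSO stock) for 16 h at 37C. CCF4-AM substrate added 2 h at room temperature; 460/530 nm emission ratio fitted upward versus DMSO.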

[16] = TOX21_p53_BLA_p2_viability: Viability Assessment in the Tox21 HCT-116 p53 Agonism Beta-lactamase Assay, Phase 2 (AID 2283591; active means hit-call score of the fitted dose curve at least 0.9, where 1 is the maximum;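 further: compound exposure lasted 16 h at 37 °C; actives lower the ATP signal meaning cytotoxicity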)
Procedure, shortened: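 HCT116 p53-bla cells, 4000/well, dosed after 5 h plating (217-fold dilution of DMSO stocks) and incubated 16 h at 37C. Viability taken as cellular ATP by CellTiter-Glo luminescence after 30 min RT; signal loss marks cytotoxicity.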

[17] = target: Cellular tumor antigen p53 (Homo sapiens) (UniProt P04637); assay: TOX21_p53_BLA_p2_ratio: Tox21 HCT-116 p53 Agonism Beta-lactamase Assay, Ratio, Phase 2 (AID 2283592; active means hit-call score of the fitted dose curve at least 0.9, where 1 is the maximum)
Procedure, shortened: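 Gain-of-signal p53 agonism was scored from the beta-lactamase FRET ratio (460/530 nm, 405 nm excitation) in HCT116 cells treated 16 h at 37C, 5% CO2, with DMSO serving as negative control and baseline.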

Measured: AC50

Clc1ccccc1-c1nnc(-c2ccccc2Cl)nn1
active: [3] 50 µM | [4] 10.7 µM
inactive: [1] | TIMP1, TIMP1 (gene 7076) | [2] | [5] | [6] | [7] | [8] | [9]

O=C(NC(=O)c1c(F)cccc1F)Nc1ccc(OC(F)(F)C(F)OC(F)(F)F)c(Cl)c1 (configuration not stated)
inactive: [1] | TIMP1, TIMP1 (gene 7076) | [2] | [4] | [5] | [6] | [7] | [8] | [9]
active: [3] 6.25 µM

CC(C)N(C(=O)COc1nnc(C(F)(F)F)s1)c1ccc(F)cc1
active: [6] 28.5 µM
inactive: [1] | TIMP1, TIMP1 (gene 7076) | [2] | [10] | [4] | [7] | [11] | [12] | [13] | [14] | [8] | [9]

Cc1[nH]c(=O)n(C(C)(C)C)c(=O)c1Cl
inactive: [1] | TIMP1, TIMP1 (gene 7076) | [2] | [5] | [6] | [7] | [8] | [9]
active: [3] 50 µM | [4] 31 µM

N#CN
inactive: [1] | TIMP1, TIMP1 (gene 7076) | [2] | [3] | [4] | [5] | [6] | [7] | [8] | [9]

CNC(=O)/C=C(\C)OP(=O)(OC)OC
inactive: [1] | TIMP1, TIMP1 (gene 7076) | [2] | [3] | [4] | [5] | [6] | [7] | [8] | [9]

COP(=O)(OC)OC=C(Cl)Cl
inactive: [1] | TIMP1, TIMP1 (gene 7076) | [2] | [3] | [4] | [5] | [6] | [7] | [8] | [9]

CNC(=O)Oc1cccc(N=CN(C)C)c1
inactive: [1] | TIMP1, TIMP1 (gene 7076) | [2] | [3] | [10] | [4] | [5] | [6] | [12] | [13] | [15] | [8]

CNC(=O)Oc1ccccc1OC(C)C
active: [4] 0.633 µM
inactive: [1] | TIMP1, TIMP1 (gene 7076) | [2] | [3] | [10] | [5] | [6] | [7] | [16] | [17] | [11] | [13] | [14] | [15] | [8] | [9]
